Test results published in PubChem BioAssay (NCI).
This is part of a sample that, as a whole, favours compounds with a hit. Of some 79,000 tested, about 15% had one in any assay. Values without a mark were called inactive. Active and inactive are the calls of the source. Cut-off read from the data, not from the text of the source: active = growth inhibition above about 70%; inactive = the rest.

What was measured:
[1] = NCI Yeast Anticancer Drug Screen. Data for the rad50 strain (AID 155);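 note: 0% = growth of vehicle-only cultures of the same strain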; conditions: S. cerevisiae rad50 strain growth inhibition, hits give high values
How it was run: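 Vehicle-treated cultures provide the reference for the growth inhibition reported for compound-exposed, repair-deficient yeast.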

[2] = NCI Yeast Anticancer Drug Screen. Data for the mec2-1 strain (AID 157); conditions: S. cerevisiae mec2-1 strain, hits give high values
How it was run: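 Cells of the genetically defined mec2-1 yeast strain are incubated with test compound. Inhibition of growth is calculated against vehicle-treated controls.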

[3] = NCI Yeast Anticancer Drug Screen. Data for the sgs1 mgt1 strain (AID 161);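 note: 0% = growth of cultures given vehicle only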; conditions: S. cerevisiae sgs1 mgt1 strain, hits give high values
How it was run: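 Read-out: growth inhibition vs vehicle controls. Cells: mutant yeast strain deficient in DNA damage repair.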

[4] = NCI Yeast Anticancer Drug Screen. Data for the cln2 rad14 strain (AID 165);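 note: 0% = growth equal to vehicle treated cultures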; conditions: S. cerevisiae cln2 rad14 strain, hits give high values
How it was run: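 The screen exposed genetically defined yeast (cln2 rad14) to test compounds and scored growth inhibition relative to vehicle-treated controls.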

[5] = NCI Yeast Anticancer Drug Screen. Data for the bub3 strain (AID 167); conditions: S. cerevisiae bub3 mutant strain, hits give high values
How it was run: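 Mutant yeast screening strain plus compound; vehicle-treated cultures serve as the 0% inhibition reference.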

[6] = NCI Yeast Anticancer Drug Screen. Data for the mlh1 rad18 strain (AID 175); conditions: S. cerevisiae mlh1 rad18 strain growth inhibition, hits give high values
How it was run: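 Compound-treated yeast growth, normalised to vehicle controls. Strain bears defined DNA repair mutations.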

[7] = at 5.0 µM (retest, dose inferred, filed as 0.5)
[8] = at 50.0 µM (retest, dose inferred, filed as 5.0)

SMILES: CC1CCC(NCCOC(=O)c2ccc([N+](=O)[O-])cc2)CC1 (stereo not drawn)
- growth inhibition [1, 7]: 2%
- growth inhibition [1, 8]: 23%
- growth inhibition ([1]; at 50.0 µM): 70.8% (active)
- growth inhibition [2, 7]: 1%
- growth inhibition [2, 8]: 18%
- growth inhibition ([2]; at 50.0 µM): -2.9%
- growth inhibition [3, 7]: 1%
- growth inhibition [3, 8]: 24%
- growth inhibition ([3]; at 50.0 µM): 54.5%
- growth inhibition [4, 7]: -75%
- growth inhibition [4, 8]: 41%
- growth inhibition ([4]; at 50.0 µM): 31.9%
- growth inhibition [5, 7]: -8%
- growth inhibition [5, 8]: -71%
- growth inhibition ([5]; at 50.0 µM): 17.6%
- growth inhibition [6, 7]: -3%
- growth inhibition [6, 8]: 6%
- growth inhibition ([6]; at 50.0 µM): 42.9%

SMILES: O=C(N/C(=C\c1ccc(Br)cc1)c1nc2ccccc2[nH]1)c1ccccc1
- growth inhibition [1, 7]: 3%
- growth inhibition [1, 8]: 59%
- growth inhibition ([1]; at 50.0 µM): 73.4% (active)
- growth inhibition [2, 7]: -17%
- growth inhibition [2, 8]: 27%
- growth inhibition ([2]; at 50.0 µM): 95.8% (active)
- growth inhibition [3, 7]: -2%
- growth inhibition [3, 8]: 60%
- growth inhibition ([3]; at 50.0 µM): 68%
- growth inhibition [4, 7]: -6%
- growth inhibition [4, 8]: 41%
- growth inhibition ([4]; at 50.0 µM): 66.9%
- growth inhibition [5, 7]: 6%
- growth inhibition [5, 8]: 78% (active)
- growth inhibition ([5]; at 50.0 µM): 88.4% (active)
- growth inhibition [6, 7]: 2%
- growth inhibition [6, 8]: 21%
- growth inhibition ([6]; at 50.0 µM): 96.5% (active)

SMILES: Nc1ccccc1-c1nc2c(ccc3ccccc32)[nH]1
- growth inhibition [1, 7]: -1%
- growth inhibition [1, 8]: 10%
- growth inhibition ([1]; at 50.0 µM): 79.7% (active)
- growth inhibition [2, 7]: -17%
- growth inhibition [2, 8]: -10%
- growth inhibition ([2]; at 50.0 µM): 4.6%
- growth inhibition [3, 7]: -16%
- growth inhibition [3, 8]: -5%
- growth inhibition ([3]; at 50.0 µM): 88.8% (active)
- growth inhibition [4, 7]: 8%
- growth inhibition [4, 8]: -10%
- growth inhibition ([4]; at 50.0 µM): 24.6%
- growth inhibition [5, 7]: -3%
- growth inhibition [5, 8]: 2%
- growth inhibition ([5]; at 50.0 µM): 62.3%
- growth inhibition [6, 7]: 0%
- growth inhibition [6, 8]: -18%
- growth inhibition ([6]; at 50.0 µM): 80.5% (active)

SMILES: COc1ccc(C2COc3cc(O)c(O)cc3C2)cc1OC (stereo not drawn)
- growth inhibition [1, 7]: -10%
- growth inhibition [1, 8]: 60%
- growth inhibition ([1]; at 50.0 µM): 61.4%
- growth inhibition [2, 7]: 14%
- growth inhibition [2, 8]: 81% (active)
- growth inhibition ([2]; at 50.0 µM): 72.2% (active)
- growth inhibition [3, 7]: 7%
- growth inhibition [3, 8]: 69%
- growth inhibition ([3]; at 50.0 µM): 43.3%
- growth inhibition [4, 7]: -6%
- growth inhibition [4, 8]: 2%
- growth inhibition ([4]; at 50.0 µM): 51.5%
- growth inhibition [5, 7]: -14%
- growth inhibition [5, 8]: 60%
- growth inhibition ([5]; at 50.0 µM): 29.6%
- growth inhibition [6, 7]: 1%
- growth inhibition [6, 8]: 90% (active)
- growth inhibition ([6]; at 50.0 µM): 88% (active)

SMILES: COc1ccc2c(c1)CC[C@@H]1[C@@H]2CC[C@]2(C)/C(=N/OCCN3CCCC3)CC[C@@H]12
- growth inhibition [1, 7]: 95% (active)
- growth inhibition [1, 8]: 99% (active)
- growth inhibition ([1]; at 50.0 µM): 89.5% (active)
- growth inhibition [2, 7]: 38%
- growth inhibition [2, 8]: 99% (active)
- growth inhibition ([2]; at 50.0 µM): 91.8% (active)
- growth inhibition [3, 7]: 24%
- growth inhibition [3, 8]: 96% (active)
- growth inhibition ([3]; at 50.0 µM): 92.1% (active)
- growth inhibition [4, 7]: 46%
- growth inhibition [4, 8]: 98% (active)
- growth inhibition ([4]; at 50.0 µM): 89.7% (active)
- growth inhibition [5, 7]: 49%
- growth inhibition [5, 8]: 97% (active)
- growth inhibition ([5]; at 50.0 µM): 91.1% (active)
- growth inhibition [6, 7]: 39%
- growth inhibition [6, 8]: 99% (active)
- growth inhibition ([6]; at 50.0 µM): 91.1% (active)

SMILES: CN(C)C(=O)Nc1ccc(Cc2ccc(NC(=O)N(C)C)cc2)cc1
- growth inhibition [1, 7]: -6%
- growth inhibition [1, 8]: -32%
- growth inhibition ([1]; at 50.0 µM): -3%
- growth inhibition [2, 7]: -29%
- growth inhibition [2, 8]: -32%
- growth inhibition ([2]; at 50.0 µM): -13.2%
- growth inhibition [3, 7]: -13%
- growth inhibition [3, 8]: -8%
- growth inhibition ([3]; at 50.0 µM): 27.6%
- growth inhibition [4, 7]: 5%
- growth inhibition [4, 8]: -4%
- growth inhibition ([4]; at 50.0 µM): 3.65%
- growth inhibition [5, 7]: -19%
- growth inhibition [5, 8]: -20%
- growth inhibition ([5]; at 50.0 µM): 7.95%
- growth inhibition [6, 7]: -33%
- growth inhibition [6, 8]: -56%
- growth inhibition ([6]; at 50.0 µM): -0.15%
